In PubChem BioAssay (EPA / NIEHS):
Calls of active or inactive are those of the source. Rule for the calls: active = hit-call score of the fitted dose curve at least 0.9, where 1 is the maximum; inactive = score below 0.9.

How the values were obtained:
[1] = read-out: Vascular cell adhesion molecule 1 (VCAM1), VCAM1 (gene 7412); assay: BSK_CASM3C_VCAM1: BioMAP Diversity Plus: CASM3C Assay for Vascular cell adhesion molecule 1 (VCAM1) Biomarker Activity (AID 2283055); conditions: primary human coronary artery smooth muscle cells; actives raise or lower the signal;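 note: VCAM-1 protein level quantified by ELISA on the cells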
[2] = read-out: Collagen III, COL3A1 (gene 1281); assay: BSK_hDFCGF_CollagenIII: BioMAP Diversity Plus: hDFCGF Assay for Collagen III Biomarker Activity (AID 2283056); conditions: primary human foreskin fibroblasts; actives raise or lower the signal
Procedure, shortened: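 ELISA read-out of collagen III from human skin fibroblast cultures sampled 24 h post-dosing. Values were derived by bidirectional fitting relative to the DMSO vehicle control.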

[3] = read-out: Epidermal growth factor receptor (EGFR), EGFR (gene 1956); assay: BSK_hDFCGF_EGFR: BioMAP Diversity Plus: hDFCGF Assay for Epidermal growth factor receptor (EGFR) Biomarker Activity (AID 2283057); conditions: primary human foreskin fibroblasts; actives raise or lower the signal
Procedure, shortened: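 Primary human foreskin fibroblasts were exposed to compound for 24 h, after which cell-surface EGFR was quantified by ELISA. Activity was fitted bidirectionally against the DMSO negative control as baseline.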

[4] = read-out: Interleukin-8 (IL8), CXCL8 (gene 3576); assay: BSK_hDFCGF_IL8: BioMAP Diversity Plus: hDFCGF Assay for Interleukin-8 (IL8) Biomarker Activity (AID 2283058); conditions: primary human foreskin fibroblasts; actives raise or lower the signal
Procedure, shortened: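 Cells used are human skin primary fibroblasts. Chemical is added, cultures run 24 h, then IL-8 is quantified by ELISA, and gain or loss versus DMSO control is fitted in both directions.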

[5] = BSK_hDFCGF_Proliferation: Cell Proliferation Assessment in the BioMAP Diversity Plus: hDFCGF Assay (AID 2283059); conditions: primary human foreskin fibroblasts;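 note: curves fitted for both rise and fall of signal versus DMSO baseline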
Procedure, shortened: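 Steps: dose primary human dermal fibroblasts (foreskin); […] fix in 10% TCA; stain with 0.1% SRB; read 560 nm; fit gain or loss of signal against DMSO.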

[6] = read-out: Macrophage colony-stimulating factor (MCSF), CSF1 (gene 1435); assay: BSK_hDFCGF_MCSF: BioMAP Diversity Plus: hDFCGF Assay for Macrophage colony-stimulating factor (MCSF) Biomarker Activity (AID 2283060); conditions: primary human foreskin fibroblasts; actives raise or lower the signal
Procedure, shortened: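 Primary human foreskin fibroblasts dosed with chemical; 24 h later, M-CSF quantified by ELISA; curves fitted in both directions vs DMSO negative control.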

[7] = BSK_hDFCGF_SRB: Viability Assessment in the BioMAP Diversity Plus: hDFCGF Assay (AID 2283061); conditions: primary human foreskin fibroblasts;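 note: cells exposed to compound for 24 h before the read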
Procedure, shortened: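 Readout is SRB absorbance at 560 nm, reflecting total protein in parallel cultures of human foreskin fibroblasts harvested 24 h after chemical dosing. Activity was fitted bidirectionally relative to DMSO.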

[8] = read-out: TIMP metallopeptidase inhibitor 1 (TIMP1), TIMP1 (gene 7076); assay: BSK_hDFCGF_TIMP1: BioMAP Diversity Plus: hDFCGF Assay for TIMP metallopeptidase inhibitor 1 (TIMP1) Biomarker Activity (AID 2283062); conditions: primary human foreskin fibroblasts; actives raise or lower the signal
Procedure, shortened: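 Human skin fibroblasts (primary), hDFCGF system; compound exposure 24 h; TIMP-1 by ELISA; bidirectional fit vs DMSO negative control; overt cytotoxicity by SRB in parallel wells.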

[9] = read-out: Monokine induced gamma interferon (MIG), CXCL9 (gene 4283); assay: BSK_hDFCGF_MIG: BioMAP Diversity Plus: hDFCGF Assay for Monokine induced gamma interferon (MIG) Biomarker Activity (AID 2283063); conditions: primary human foreskin fibroblasts; actives raise or lower the signal
Procedure, shortened: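 Chemicals were added to primary human foreskin fibroblast cultures, which were sampled 24 h later. MIG levels were then quantified by ELISA and responses fitted in both directions relative to DMSO.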

[10] = read-out: Matrix Metallopeptidase 1 (MMP1), MMP1 (gene 4312); assay: BSK_hDFCGF_MMP1: BioMAP Diversity Plus: hDFCGF Assay for Matrix Metallopeptidase 1 (MMP1) Biomarker Activity (AID 2283064); conditions: primary human foreskin fibroblasts; actives raise or lower the signal
Procedure, shortened: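 Primary human foreskin fibroblasts in the hDFCGF system were dosed with test chemical, and MMP1 was measured by ELISA 24 h later. Values come from bidirectional curve fitting against the DMSO baseline.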

[11] = read-out: Vascular cell adhesion molecule 1 (VCAM1), VCAM1 (gene 7412); assay: BSK_hDFCGF_VCAM1: BioMAP Diversity Plus: hDFCGF Assay for Vascular cell adhesion molecule 1 (VCAM1) Biomarker Activity (AID 2283065); conditions: primary human foreskin fibroblasts; actives raise or lower the signal;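 for AC50: VCAM-1 protein level quantified by ELISA after 24 h chemical exposure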
Procedure, shortened: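 Human foreskin fibroblast primary cells, chemical exposure 24 h; VCAM-1 by ELISA; bidirectional fit, DMSO = negative control/baseline.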

[12] = read-out: Plasminogen activator inhibitor-1 (PAI1), SERPINE1 (gene 5054); assay: BSK_hDFCGF_PAI1: BioMAP Diversity Plus: hDFCGF Assay for Plasminogen activator inhibitor-1 (PAI1) Biomarker Activity (AID 2283066); conditions: primary human foreskin fibroblasts; actives raise or lower the signal
Procedure, shortened: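 Human foreskin fibroblasts in the hDFCGF system were dosed with compound for 24 h; PAI-1 was quantified by ELISA. Bidirectional curve fitting used DMSO as negative control and baseline.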

[13] = read-out: Intercellular Adhesion Molecule 1 (ICAM1), ICAM1 (gene 3383); assay: BSK_KF3CT_ICAM1: BioMAP Diversity Plus: KF3CT Assay for Intercellular Adhesion Molecule 1 (ICAM1) Biomarker Activity (AID 2283067); conditions: primary human keratinocytes with fibroblasts; actives raise or lower the signal
Procedure, shortened: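 ICAM-1 levels are measured by ELISA 24 h after dosing a primary human co-culture of keratinocytes and foreskin fibroblasts. Activity in either direction is fitted relative to DMSO vehicle.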

[14] = read-out: Interferon-gamma inducible Protein 10 (IP10), CXCL10 (gene 3627); assay: BSK_KF3CT_IP10: BioMAP Diversity Plus: KF3CT Assay for Interferon-gamma inducible Protein 10 (IP10) Biomarker Activity (AID 2283068); conditions: primary human keratinocytes with fibroblasts; actives raise or lower the signal
Procedure, shortened: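 KF3CT co-culture (keratinocytes + foreskin fibroblasts), 24 h compound, IP-10 by ELISA; bidirectional fit vs DMSO baseline.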

[15] = BSK_KF3CT_SRB: Viability Assessment in the BioMAP Diversity Plus: KF3CT Assay (AID 2283069); conditions: primary human keratinocytes with fibroblasts;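 note: total protein by sulforhodamine B staining as a cytotoxicity measure; read 24 h after compound addition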
Procedure, shortened: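 Human primary keratinocyte plus foreskin fibroblast co-culture exposed to chemicals for 24 h. Total protein measured by 0.1% sulforhodamine B staining after 10% TCA fixation, read at 560 nm; bidirectional fitting versus DMSO baseline.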

[16] = read-out: Interleukin-1 alpha (IL1a), IL1A (gene 3552); assay: BSK_KF3CT_IL1a: BioMAP Diversity Plus: KF3CT Assay for Interleukin-1 alpha (IL1a) Biomarker Activity (AID 2283070); conditions: primary human keratinocytes with fibroblasts; actives raise or lower the signal
Procedure, shortened: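 Human keratinocyte plus foreskin fibroblast primary co-culture, sampled 24 h after chemical dosing. IL-1a measured by ELISA; responses fitted bidirectionally against DMSO baseline (negative control), so gain or loss of signal both count.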

[17] = read-out: TIMP metallopeptidase inhibitor 2 (TIMP2), TIMP2 (gene 7077); assay: BSK_KF3CT_TIMP2: BioMAP Diversity Plus: KF3CT Assay for TIMP metallopeptidase inhibitor 2 (TIMP2) Biomarker Activity (AID 2283071); conditions: primary human keratinocytes with fibroblasts; actives raise or lower the signal
Procedure, shortened: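 Human primary keratinocyte/foreskin fibroblast co-culture dosed with chemical and sampled at 24 h. TIMP-2 levels quantified by ELISA; bidirectional fitting against DMSO negative control as baseline.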

[18] = read-out: Transforming growth factor beta 1 (TGFb1), TGFB1 (gene 7040); assay: BSK_KF3CT_TGFb1: BioMAP Diversity Plus: KF3CT Assay for Transforming growth factor beta 1 (TGFb1) Biomarker Activity (AID 2283072); conditions: primary human keratinocytes with fibroblasts; actives raise or lower the signal
Procedure, shortened: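 Human keratinocyte plus foreskin fibroblast primary co-culture, dosed with chemical for 24 h. TGF-b1 quantified by ELISA. Activity fitted bidirectionally against DMSO negative control as baseline.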

[19] = read-out: C-C motif chemokine 2 (Homo sapiens) (UniProt P13500); assay: BSK_KF3CT_MCP1: BioMAP Diversity Plus: KF3CT Assay for Monocyte Chemoattractant Protein 1 (MCP1/CCL2) Biomarker Activity (AID 2283073); conditions: primary human keratinocytes with fibroblasts; actives raise or lower the signal
Procedure, shortened: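 ELISA readout of MCP-1 after 24 h chemical dosing of a human skin primary co-culture of keratinocytes and foreskin fibroblasts. Activity was fitted in both directions against DMSO.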

[20] = read-out: Matrix Metallopeptidase 9 (MMP9), MMP9 (gene 4318); assay: BSK_KF3CT_MMP9: BioMAP Diversity Plus: KF3CT Assay for Matrix Metallopeptidase 9 (MMP9) Biomarker Activity (AID 2283074); conditions: primary human keratinocytes with fibroblasts; actives raise or lower the signal;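 for AC50: MMP9 protein level quantified by ELISA in the co-culture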
Procedure, shortened: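 Keratinocyte plus foreskin fibroblast human primary skin co-culture was dosed with chemical and MMP-9 was quantified by ELISA 24 h later. Bidirectional curve fitting used DMSO as negative control and activity baseline.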

Measured: AC50

Cc1cc(Cl)ccc1N
active: [5] 5.13 µM
inactive: all other assays above

Cc1cc(C(C)(C)c2ccc(O)c(C)c2)ccc1O
active: [1] 13.9 µM | [2] 15.6 µM | [5] 13.9 µM | [6] 15.3 µM | [7] 16.1 µM | [17] 12.2 µM | [18] 10 µM | [20] 15.2 µM
inactive: all other assays above

CCN(CC)C(=O)C(Cl)=C(C)OP(=O)(OC)OC
inactive: all assays above

OC(Cc1ccccc1Cl)(Cn1cncn1)C1(Cl)CC1 (stereo not given)
inactive: all assays above

CC(C=O)Cc1ccc2c(c1)OCO2 (stereo not given)
inactive: all assays above

c1ccc2sc(SNC3CCCCC3)nc2c1
not listed: [14]
inactive: all other assays above

CC(C)(COCC1CO1)COCC1CO1 (stereo not given)
active: [5] 20 µM
not listed: [14]
inactive: all other assays above

CC(C)O.CC(C)O.OCCN(CCO)CCO.OCCN(CCO)CCO.[Ti]
active: [6] 20 µM | [9] 30.6 µM | [10] 24.8 µM | [14] 33.7 µM
inactive: all other assays above

Cc1ccccc1OP(=O)(Oc1ccccc1C)Oc1ccccc1C
inactive: [2] | [4] | [13] | [18]
active: [1] 32.4 µM | [3] 11.8 µM | [5] 4.26 µM | [6] 7.75 µM | [7] 8.28 µM | [8] 11.7 µM | [9] 12.8 µM | [10] 12.7 µM | [11] 6.18 µM | [12] 6.03 µM | [15] 20 µM | [16] 11.3 µM | [17] 5.54 µM | [19] 12.1 µM | [20] 5.56 µM

OCCCCO
not listed: [14] | [18] | [19]
inactive: all other assays above

O=C(Cc1ccccc1)OCCc1ccccc1
not listed: [14] | [18]
inactive: all other assays above

O=c1oc2ccccc2c(O)c1C(CC(O)c1ccc(-c2ccc(Br)cc2)cc1)c1ccccc1 (stereo not given)
inactive: [4] | [8]
active: [1] 5.57 µM | [2] 0.632 µM | [3] 4.73 µM | [5] 5.25 µM | [6] 5.57 µM | [7] 5.28 µM | [9] 11.2 µM | [10] 6.12 µM | [11] 5.3 µM | [12] 5.32 µM | [13] 5.92 µM | [15] 4.99 µM | [16] 5.57 µM | [17] 5.28 µM | [18] 5.23 µM | [19] 10 µM | [20] 19.1 µM

Nc1ccc(N)cc1
not listed: [14]
inactive: all other assays above
